This is an account of results in PubChem BioAssay (NCATS).

What all share (assay): qHTS profiling for inhibitors of Plasmodium falciparum proliferation (AID 504749); further: nearly all actives have a fitted effect of over 60% in size
Settings in all cases: P. falciparum in erythrocytes, SYBR Green DNA, 72 h; series mostly up to 28.7 µM

One experiment has as its system CP291. A digest of the protocol: (§1)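 SYBR Green fluorescence (ex 485 nm, em 535 nm) reports parasite DNA after 72 h compound exposure of infected red cells at 0.3% parasitemia, 2.5% hematocrit; signal normalized to 0.29 uM artemisinin and vehicle wells.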
The next experiment deals with CP297. A digest of the protocol: as §1
The test system of another experiment is CP305. A digest of the protocol:
as §1

A further experiment relates to CP315. Summed up: as §1
For a further experiment, the system named is CP325. A digest of the protocol: as §1
For another experiment, the system named is CP329. A digest of the protocol:
as §1

The test system of the next experiment is DFO2036. A digest of the protocol: as §1
The test system of another experiment is DIV14. A digest of the protocol:
as §1

In the next experiment the test system is DIV17. Summed up: as §1
For a further experiment, the system named is DIV30. A digest of the protocol:
as §1

The next experiment deals with Dd2. Summed up: as §1
A further experiment relates to ECU. Summed up: as §1
For a further experiment, the system named is FAB9. Summed up:
as §1

Another experiment deals with GB4. Summed up:
as §1

The subject of a further experiment is HB3. A digest of the protocol: as §1
A further experiment concerns ICS. Summed up:
as §1

For a further experiment, the system named is JCK. Summed up: as §1
The test system of the next experiment is N140. A digest of the protocol: as §1
Another experiment deals with P93_24. Summed up:
as §1

The test system of the next experiment is CP335. A digest of the protocol:
as §1

Inconclusive results are not listed. Activity calls are given as the source filed them. The call rests on the fitted dose curve; in most records, active means well fitted inhibition curve with a large enough effect; inconclusive means small, poorly fitted or top-dose-only effect; inactive means flat fitted curve, though single readings scatter.
Potency means the concentration at half of the fitted maximal effect.

In the case of `CC(O)C(=O)O` (configuration not stated), the Potency result in the experiment with CP291, in the experiment on CP297, in the experiment with CP305, in the experiment on CP315, in the experiment on CP325 and with CP329 was “inactive” each time. Further, the Potency result in the experiment with DFO2036, in the experiment with DIV14, in the experiment with DIV17, with DIV30, with Dd2 and in the experiment on ECU was “inactive” in each case. Moreover, the Potency result in the experiment with FAB9, in the experiment with GB4, in the experiment on HB3, with ICS, in the experiment with JCK and with N140 was “inactive” each time. In addition, the Potency result in the experiment on P93_24 was “inactive”.
For the compound `CN=C(NC#N)Nc1ccc(C2=NNC(=O)CC2C)cc1` (configuration not stated), the Potency entry in the experiment with CP291, in the experiment on CP297, with CP305, in the experiment with CP315, with CP325 and with CP329 was “inactive” in each case. Besides, the Potency result in the experiment with CP335, in the experiment with DIV14, in the experiment on DIV17, in the experiment with DIV30 and with GB4 was “inactive” throughout.
For the compound `C[C@@H]1C(=O)NC2=Nc3cccc(Cl)c3CN21`, the Potency result in the experiment with CP291, with CP297, in the experiment with CP305, in the experiment with CP315, in the experiment with CP325 and in the experiment with CP329 was “inactive” in each case. The Potency entry in the experiment on CP335, with DFO2036, in the experiment on DIV17, with DIV30, in the experiment on Dd2 and with ECU was “inactive” each time. For the same compound, the Potency entry in the experiment with FAB9, in the experiment on HB3, in the experiment with JCK, in the experiment on N140 and in the experiment on P93_24 was “inactive” in each case.
Turning to `c1ccc(OCc2ccc(CCCN3CCOCC3)cc2)cc1`, the Potency entry in the experiment on CP291, in the experiment with CP297, in the experiment on CP305, in the experiment with CP315, in the experiment on CP325 and with CP329 was “inactive” each time. The Potency result with CP335, in the experiment on DFO2036, with FAB9, in the experiment on HB3, in the experiment with JCK and in the experiment with N140 was “inactive” in each case. Moreover, the Potency result in the experiment with P93_24 is “inactive”. Besides, the Potency in the experiment on DIV14 was 8.49 µM (active); with DIV17 it was 6.75 µM (active).
As to `CCCCOc1cc(C(=O)NCCN(CC)CC)c2ccccc2n1`, the Potency entry in the experiment with CP291, in the experiment with CP297, with CP305, in the experiment with CP315, in the experiment with CP325 and in the experiment with CP329 was “inactive” throughout. The Potency entry in the experiment with CP335, in the experiment with DFO2036, in the experiment with DIV17, in the experiment with DIV30, in the experiment with Dd2 and in the experiment with ECU was “inactive” throughout. In addition, the Potency result with FAB9, with HB3, with JCK, in the experiment with N140 and in the experiment with P93_24 was “inactive” in each case.
`COC1=CC(=O)C[C@@H](C)[C@]12Oc1c(Cl)c(OC)cc(OC)c1C2=O`: the Potency entry with CP291, in the experiment on CP297, in the experiment on CP305, with CP315, in the experiment with CP325 and with CP329 was “inactive” throughout. Besides, the Potency entry in the experiment with CP335, in the experiment on DFO2036, in the experiment on DIV17, with DIV30, with Dd2 and in the experiment with ECU was “inactive” in each case. The Potency entry in the experiment on FAB9, in the experiment with GB4, in the experiment with HB3, in the experiment with ICS, in the experiment with JCK and in the experiment with N140 was “inactive” throughout. For the same compound, the Potency entry with P93_24 was “inactive”.
With `COc1cc(NS(C)(=O)=O)ccc1Nc1c2ccccc2nc2ccccc12`, the Potency with CP291 is 1.69 µM (active); in the experiment with CP297, 4.78 µM (active); in the experiment with CP305, 3.38 µM (active); in the experiment with CP315, 6.75 µM (active); with CP325 it was 4.26 µM (active); in the experiment on CP329, 4.78 µM (active). The Potency with CP335 is 4.26 µM (active); in the experiment on DFO2036 it was 2.82 µM (active); with DIV14 it was 1.9 µM (active); in the experiment on DIV17, 1.51 µM (active); in the experiment with DIV30, 4.26 µM (active); in the experiment with ECU it was 3.16 µM (active). The Potency in the experiment with FAB9 was 3.98 µM (active); in the experiment on HB3, 5.01 µM (active); with ICS it was 1.58 µM (active); with JCK it was 3.55 µM (active); in the experiment on N140, 2 µM (active); with P93_24, 3.16 µM (active).
Turning to `C#C[C@]1(O)CC[C@H]2[C@@H]3CCc4cc(OC5CCCC5)ccc4[C@H]3CC[C@@]21C`, the Potency result in the experiment with CP291, in the experiment on CP297, in the experiment with CP305, in the experiment with CP315, with CP325 and with CP329 was “inactive” in each case. Besides, the Potency entry with DFO2036, in the experiment with DIV17, in the experiment with DIV30, in the experiment with Dd2, in the experiment with ECU and with FAB9 was “inactive” in each case. Besides, the Potency result with HB3, with JCK, with N140 and in the experiment with P93_24 was “inactive” throughout.
`CCN(CC)CCNC(=O)COc1ccc(Cl)cc1`: the Potency entry in the experiment with CP291, with CP305, in the experiment with CP315, with CP325, in the experiment with CP329 and with CP335 was “inactive” each time. The Potency entry in the experiment on DIV30, in the experiment on FAB9, in the experiment on HB3 and in the experiment on JCK was “inactive” in each case. Further, the Potency in the experiment with Dd2 was 12.6 µM (active); with ICS it was 12.6 µM (active); with N140, 12.6 µM (active); with P93_24 it was 11.2 µM (active).
Consider `CCCN1CCCC[C@H]1C(=O)Nc1c(C)cccc1C`, for which the Potency entry in the experiment on CP291, with CP315, in the experiment with CP329, in the experiment on DFO2036, in the experiment with DIV30 and in the experiment with ECU was “inactive” in each case. The Potency entry with FAB9, in the experiment with HB3, in the experiment with ICS, in the experiment with JCK, with N140 and in the experiment on P93_24 was “inactive” each time. Also, in the experiment with GB4, the Potency is 15.1 µM (active).
For the compound `O=S1(=O)c2cccc3cccc(c23)N1CCCN1CCN(c2ccc(F)cc2)CC1`, the Potency entry in the experiment on CP297, in the experiment with CP305, with CP315, in the experiment on CP325, in the experiment with CP329 and in the experiment with CP335 was “inactive” throughout. Besides, the Potency result with DFO2036, in the experiment with DIV30, with Dd2, in the experiment with ECU, in the experiment with FAB9 and in the experiment on GB4 was “inactive” in each case. For the same compound, the Potency entry in the experiment with HB3, with JCK, with N140 and in the experiment on P93_24 was “inactive” each time.
Turning to `C[C@@H](CN(C)C)CN1c2ccccc2Sc2ccccc21`, the Potency entry in the experiment on CP291, in the experiment with CP297, in the experiment with CP305, in the experiment on CP315, in the experiment with CP325 and in the experiment with CP335 was “inactive” each time. Besides, the Potency entry in the experiment on DFO2036, with ECU, in the experiment with FAB9, in the experiment on HB3, in the experiment with JCK and in the experiment on P93_24 was “inactive” in each case.
